Test results as given in the supplement of paper PMC6555819.

Columns and labels:
Experiment in all cases: PBM binding z-score (relative to random genomic background probes); higher = stronger binding; sequences stand for … in GC…GCGATTGACAGCGTAGAATGAAGG
[1] = test system: FXR:RXRa (NR concentration 270 nM, RXRa partner concentration 90 nM)
Procedure, shortened: (§1)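 The probes on custom Agilent 4×180K protein-binding microarrays were double-stranded, with 34-nt variable regions bearing direct-repeat seeds, single-nucleotide variants, half-site ablations and random human genomic background sequences. Incubation lasted 1 h with ligand-free nuclear receptor dimers in PBS pH 7.4, 2% milk, 0.02% Triton X-100, 1 mM DTT, 0.2 mg/mL BSA and 0.4 mg/ml salmon testes DNA. Antibodies against each partner (one per run) detected bound dimers, and fluorescence scans were regression-normalized. Binding z-scores take the random background probes as reference.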

[2] = test system: LXRa:RXRa (NR concentration 270 nM, RXRa partner concentration 90 nM)
Procedure, shortened: as §1

[3] = test system: LXRa homodimer (NR concentration 270 nM)
Procedure, shortened: as §1

[4] = test system: LXRb:RXRa (NR concentration 270 nM, RXRa partner concentration 90 nM)
Procedure, shortened: as §1

[5] = test system: LXRb homodimer (NR concentration 270 nM)
Procedure, shortened: as §1

[6] = test system: PPARa:RXRa (NR concentration 270 nM, RXRa partner concentration 90 nM)
Procedure, shortened: as §1

[7] = test system: PPARg:RXRa (NR concentration 180 nM, RXRa partner concentration 90 nM)
Procedure, shortened: as §1

[8] = test system: PPARg:RXRa 270nM:90nM, anti-RXR (NR concentration 270 nM, RXRa partner concentration 90 nM)
Procedure, shortened: as §1

[9] = test system: PPARg:RXRa 30nM:10nM, anti-RXR (NR concentration 30 nM, RXRa partner concentration 10 nM)
Procedure, shortened: as §1

[10] = test system: PPARg:RXRa 90nM:30nM, anti-RXR (NR concentration 90 nM, RXRa partner concentration 30 nM)
Procedure, shortened: as §1

[11] = test system: PPARg:RXRa DBDmut IVT, anti-RXR (DBD mutation: RXRa K156A/R161A, NR concentration 270 nM, RXRa partner concentration 90 nM)
Procedure, shortened: as §1

[12] = test system: PPARg:RXRa IVT, anti-PPARg (NR concentration 270 nM, RXRa partner concentration 90 nM)
Procedure, shortened: as §1

[13] = test system: PPARg DBDmut:RXRa IVT, anti-PPARg (DBD mutation: PPARg1 K132A/R137A, NR concentration 270 nM, RXRa partner concentration 90 nM)
Procedure, shortened: as §1

[14] = test system: PPARg DBDmut IVT, anti-PPARg (DBD mutation: PPARg1 K132A/R137A, NR concentration 270 nM)
Procedure, shortened: as §1

[15] = test system: PPARg homodimer (NR concentration 180 nM)
Procedure, shortened: as §1

[16] = test system: PXR:RXRa (NR concentration 270 nM, RXRa partner concentration 90 nM)
Procedure, shortened: as §1

[17] = test system: PXR homodimer (NR concentration 270 nM)
Procedure, shortened: as §1

[18] = test system: RARa:RXR (NR concentration 270 nM, RXRa partner concentration 90 nM)
Procedure, shortened: as §1

[19] = test system: RARa homodimer (NR concentration 270 nM)
Procedure, shortened: as §1

[20] = test system: RARb:RXRa (NR concentration 270 nM, RXRa partner concentration 90 nM)
Procedure, shortened: as §1

| Sequence | PBM binding z-score [1] | PBM binding z-score [2] | PBM binding z-score [3] | PBM binding z-score [4] | PBM binding z-score [5] | PBM binding z-score [6] | PBM binding z-score [7] | PBM binding z-score [8] | PBM binding z-score [9] | PBM binding z-score [10] | PBM binding z-score [11] | PBM binding z-score [12] | PBM binding z-score [13] | PBM binding z-score [14] | PBM binding z-score [15] | PBM binding z-score [16] | PBM binding z-score [17] | PBM binding z-score [18] | PBM binding z-score [19] | PBM binding z-score [20] |
| --- | --- | --- | --- | --- | --- | --- | --- | --- | --- | --- | --- | --- | --- | --- | --- | --- | --- | --- | --- | --- |
| TCTTGTAGAGCAATAGAGGTTAAGAAAGTGCGCT | 0.316 | 2.34 | 0.104 | 1.18 | -0.745 | 1.92 | 0.157 | 1.31 | 1.69 | 1.55 | 1.71 | 1.36 | -0.0371 | 0.131 | -0.051 | 2.73 | -0.322 | 1.25 | -0.851 | 0.425 |
| CGAACTAGGTCATTCAGGACAGTGAATACATTGA | 4.37 | 2.73 | 0.67 | 2.11 | 0.253 | 4.49 | 7.24 | 6 | 3.42 | 5.66 | 8.1 | 7.91 | 2.05 | 1.68 | 1.19 | 2.04 | 1.68 | 2.17 | 0.688 | 3.61 |
| TCATATAGGTAAAAGGTGAAAGTGGGTGTGGTAA | 2.2 | 2.19 | 0.716 | 2.45 | 0.97 | 5.49 | 9.05 | 8.74 | 8.47 | 9.1 | 5.36 | 5.24 | 0.898 | 1.26 | 2.63 | 2.31 | 1.28 | 3.5 | 2.39 | 2.22 |
| CCGACTGGGGCAGCAAGGTTACCATACCATCCGG | -0.0165 | -0.101 | -0.322 | -0.094 | -0.744 | 0.883 | 0.917 | 0.659 | -0.509 | 0.147 | 1.54 | 2.54 | -0.529 | -1.62 | 0.27 | 0.264 | -0.339 | 0.662 | -0.434 | 1.39 |
| TCTCGGAGGAAACGAAGGTCAGAGCTTTCCAGAG | 0.418 | 0.556 | -0.0873 | 1.02 | -1.15 | 1.72 | -0.151 | 1.19 | 1.74 | 1.39 | 0.867 | -0.0763 | -1.61 | -1.24 | 0.766 | 0.848 | -0.378 | 1.7 | -0.763 | 2.03 |
| CTCGAAAGTTCGTGCTCAGGTGAGTATACCAAAC | 0.841 | 1 | 0.162 | 1.03 | -0.134 | 1.39 | -0.262 | 0.502 | 0.0705 | 0.433 | -0.18 | 0.443 | -0.211 | 0.0374 | 0.564 | 1.4 | 0.241 | 1.64 | -0.0689 | 2.06 |
| TCTCGGAGGACACGAACGTCAGAGCTTTCCAGAG | 0.0459 | 0.0114 | -0.625 | -0.532 | -1.31 | 0.0688 | 0.0947 | 0.795 | 1.95 | 1.18 | 0.985 | -0.0503 | -0.617 | -1.23 | -1.43 | -0.256 | -0.522 | -0.0977 | -1.21 | 1.35 |
| TTGCCTAGGTCAGATCGGGCCAGTATACGCTATA | 2.67 | 1.04 | -0.621 | 0.692 | -0.831 | 1.51 | 0.532 | 0.852 | -0.179 | 0.0126 | 0.589 | 1.07 | -1.83 | -1.18 | 0.162 | 1.47 | -0.653 | 1.46 | -0.953 | 3.07 |
| ACTATTAGTTGACTTAGTGCAACCGATACGACGC | -0.217 | -0.0103 | -0.0872 | -0.107 | 0.478 | -0.0535 | 0.743 | 0.105 | 0.433 | 0.153 | 0.167 | 0.382 | 0.85 | 0.707 | 0.732 | 0.283 | 0.128 | 0.123 | 0.689 | 0.309 |
| ATATATAGGTTATCGGGTCATTCAGTTTGCGCAT | 3.94 | 3.78 | 2.66 | 3.46 | 2.07 | 5.17 | 7.65 | 6.52 | 4.09 | 6.01 | 7.55 | 7.39 | 3.48 | 3.64 | 4.29 | 3.91 | 8.17 | 4.26 | 3.1 | 2.96 |
| TCTTGTAGATCAAGCAGGTTTAGAAAGCCTGAGT | 0.0311 | 0.0459 | -0.387 | -0.134 | -0.464 | 0.137 | -0.639 | 0.91 | 2.24 | 1.35 | 1.37 | 0.0829 | -0.44 | 0.305 | -0.478 | 0.273 | -0.0713 | -0.152 | -0.252 | -0.191 |
| CCTAGTTGGTCAGAAGGTCACACACCGGATATGA | 3.53 | 3.45 | 1.87 | 3.36 | 1.07 | 4.17 | 2.81 | 4.25 | 1.8 | 3.82 | 1.63 | 2.85 | 1.32 | 0.414 | 4.39 | 3.98 | 1.29 | 4.56 | 3.08 | 3.85 |
| AGAATCAGGTTATTAAGATCAGGGAATTGCGGTC | 0.5 | 0.587 | 0.33 | 0.473 | 0.697 | 1.16 | 0.693 | 1.04 | 0.466 | 0.97 | 2.96 | 2.28 | 0.999 | 0.854 | 1.29 | 0.516 | 0.602 | 0.644 | 1.45 | 1 |
| ACTAGCAAGCCAAGGGTCACTCAAGATTAGTCCG | 2.21 | 2.75 | 0.27 | 2.66 | -0.201 | 3.53 | 3.39 | 4.44 | 2.1 | 4.11 | -0.0877 | 1.46 | -0.235 | -0.0767 | 1.68 | 3.01 | 0.0127 | 3.79 | 0.419 | 3.11 |
